# Experimental data: PubChem BioAssay (NCI)
# Compounds without any hit were thinned out: in the full panel of roughly 83,000, 20% have a hit.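 Treatment: one concentration, 48 hours, 96-well format. Scoring: percent growth, with anything below 10 considered active.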 Activity calls are given as the source filed them.
# System: HL-60(TB) leukemia
# Test: NCI-60 one-dose screen, 48 h (100 = growth as untreated, 0 = no growth, -100 = all killed)
# Conditions: 10 µM unless noted
row,SMILES,growth
1,O=C(CCl)Nc1ccc2c(c1)C(=O)c1ccc(NC(=O)CCl)cc1C2=O,-59.7% (active)
2,COc1ccc2c(c1)c(-c1nc(-c3c[nH]c4ncccc34)cs1)cn2C,63.5% (inactive)
3,Cc1ccc(NCc2cn(-c3ccc(C(=O)O)cc3)nc2-c2ccc(C(=O)O)cc2)cc1,106% (inactive)
